This passage reports growth results from PubChem BioAssay (NCI).

Structures are written as SMILES. “And” between values parts separate entries of the source, which are not always exact repeats. Identical values can stand only once. Compounds without any hit were thinned out: in the full panel of roughly 83,000, 20% have a hit.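 Method: cells in 96-well plates; compound added at one concentration; 48 h incubation; percent growth measured; values under 10 scored active.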 The source made the active and inactive calls.

The subject of this assay is MCF7 breast. The experiment in a line: NCI-60 one-dose screen, 48 h (100 = growth as untreated, 0 = no growth, -100 = all killed). The note with it: 10 µM unless noted.
For `COc1cc2c(cc1-c1coc3cc(OCC=C(C)C)ccc3c1=O)OCO2`, the growth is -12% [100 µM] (active) and -54.2% [100 µM] (active).
The result for `Cc1c2c(c(O)c3c(O)cccc13)C(=O)C1(O)C(O)=C(C(=O)NCNc3ccc(C(N)=O)cn3)C(=O)C(N(C)C)C1C2` (stereo not given) reads -81.9% [100 µM] (active) and -89.4% [100 µM] (active).
Take `N#Cc1c(SCc2ccccc2)nc(-c2ccccc2)[nH]c1=S`: the growth was 3.22% [100 µM] (active) and -27% [100 µM] (active).
Consider `Cc1cc2c3c(nc4ccccc42)C(=O)c2cccnc2-c3n1`, for which the growth was -74.8% [100 µM] (active) and -100% [100 µM] (active).
The result for `C=C1C(=O)OC2C1CC(O)/C(C)=C\CCC1(C)OC21` (stereo not given) reads 21.9% [100 µM] (inactive) and -83.3% [100 µM] (active).
The result for `Nc1cc2c3c(cccc3c1)C(=O)N(c1ccc(OCCN3CCCC3)cc1)C2=O` reads -78.2% [100 µM] (active) and -100% [100 µM] (active).
The result for `O=C1N(c2ccccc2)N=C2c3ccncc3C3=NN(c4ccccc4)C(=O)C123` (stereo not given) reads 28.9% [100 µM] (inactive) and -33.6% [100 µM] (active); that for `CC12NC(=C(C#N)C#N)C(C#N)=C3NC(N)=C(C#N)C(=C31)Oc1ccccc12` (stereo not given), 17.3% [100 µM] (inactive) and -45.9% [100 µM] (active); that for `CCCCOC(=O)C1CC[C@H]2[C@@H]3CCc4cc(OC(=O)c5cccc6c(=O)c7ccccc7[nH]c56)ccc4[C@H]3CC[C@]12C` (stereo not given in full), -86.3% [50 µM] (active) and -100% [50 µM] (active).
For the compound `N#Cc1sc2nc(/C=C3/C=CC=CC3=O)c(O)n2c1N`, the growth is 30.3% [100 µM] (inactive) and 3.44% [100 µM] (active).
In the case of `O=C1C=C(Nc2ccc(S(=O)(=O)Nc3nccs3)cc2)c2ccccc2C1=O`, the growth is -89% [100 µM] (active) and -74.5% [100 µM] (active).
As for `CCCn1c2c(c3ccccc3c1=O)C(=O)c1ccccc1-2`, the growth was 51.4% [100 µM] (inactive) and 17.4% [100 µM] (inactive).
With `CCOC(=O)CCC(NC(=O)c1ccc(OCc2nc3cc(C(F)(F)F)ccc3nc2-c2ccccc2)cc1)C(=O)OCC` (stereo not given), the growth is 32% [100 µM] (inactive) and -53% [100 µM] (active).
For `O=C1NC(=S)NC1C(Cc1ccccc1)c1ccco1` (stereo not given), the growth was 19% [100 µM] (inactive) and 3.76% [100 µM] (active).
Take `CN(C)CCNc1ccc(NCC[N+](C)(C)Cc2ccc([N+](=O)[O-])cc2)c2c1C(=O)c1c(O)ccc(O)c1C2=O`: the growth was 24.2% [100 µM] (inactive) and -30.3% [100 µM] (active).
`C#CCn1c2c(c3ccccc3c1=O)C(=O)c1ccccc1-2`: the growth is 11.6% [100 µM] (inactive) and 10.4% [100 µM] (inactive).
In the case of `C/C(Cl)=N/OC(=O)Nc1ccc(S(N)(=O)=O)c(C)c1`, the growth was -72.4% [100 µM] (active) and -89.8% [100 µM] (active).
In the case of `CC(=O)NC(CS/N=N/c1nc[nH]c1C(N)=O)C(=O)O` (stereo not given), the growth is 28.2% [100 µM] (inactive) and 6.86% [100 µM] (active).
The result for `CC(O)c1cc2c(s1)C(=O)c1ccsc1C2=O` (stereo not given) reads -56.8% [100 µM] (active) and -91.5% [100 µM] (active); that for `CCCCOC(=O)C1CN2C(=NC1(C(F)(F)F)C(F)(F)F)Sc1ccccc12` (stereo not given), 6.83% [100 µM] (active) and 25.5% [100 µM] (inactive).
`C[C@]12CC[C@@H]3c4cc(Br)c(O)c(Br)c4CC[C@H]3[C@@H]1CC(Br)C2=O` (stereo not given in full): the growth is -71.4% [100 µM] (active) and -70.2% [100 µM] (active).
`N#C/C(=C\c1ccccc1)C(=O)Nc1nnc(-c2ccccc2)o1`: the growth is 33.4% [100 µM] (inactive) and 3.23% [100 µM] (active).
In the case of `CC1(C)CC2(C)OC(=N)C1(C#N)C2(C#N)C#N` (stereo not given) it was -56.8% [100 µM] (active) and -71.8% [100 µM] (active); in that of `CCOC(=O)/C(C#N)=C(/NNc1ccccc1)c1ccncc1C(=O)O`, 28.2% [100 µM] (inactive) and 39.1% [100 µM] (inactive).
As for `CC(C)(C)c1cc(C2COC(=O)COCC(=O)OCCOCCOCCO2)cc(C(C)(C)C)c1O` (stereo not given), the growth is 64.9% [100 µM] (inactive) and 75.7% [100 µM] (inactive).
In the case of `CC#CC#C/C=C1\C=CC2(OC=CC2OC(C)=O)O1` (stereo not given) it was -91.4% [100 µM] (active) and -48.8% [100 µM] (active).
In the case of `N#Cc1cnn2c1n[n+]([O-])c1ccc(Cl)cc12`, the growth was 9.63% [100 µM] (active) and -99.2% [100 µM] (active).
The result for `CC1=CCC2C3(C)CCC2(C(C)C)C1C3` (stereo not given) (tested in a mixture with another compound) reads -76.9% [100 µM] (active) and -91.7% [100 µM] (active).
Regarding `CC(=O)Nc1c(C)cc2c(nc3n2CCC3OC(C)=O)c1[N+](=O)[O-]` (stereo not given), the growth is 105% [100 µM] (inactive) and 101% [100 µM] (inactive).
In the case of `COC(=O)C(=O)C(C(=O)C(=O)Nc1ccccc1C(=O)OC)c1nc2ccc(C(=O)c3ccccc3)cc2[nH]c1=O` (stereo not given) it was 58.7% [100 µM] (inactive) and 7.77% [100 µM] (active).
The result for `CCC/C(Cl)=N\OC(=O)Nc1ccc(F)cc1` reads -78.4% [100 µM] (active) and -69.5% [100 µM] (active); that for `CC(=O)OC(=C(C#N)C#N)c1nccnc1C(C)=O`, 106% [20 µM] (inactive) and 75.4% [20 µM] (inactive); that for `O=c1c(-c2ccc3c(c2)OCO3)coc2c3c(ccc12)OCO3`, -45% [100 µM] (active) and -62.5% [100 µM] (active).
In the case of `CC(C)C1OC23CCCCC2C(C#N)(C#N)C1(C#N)C(=N)O3` (stereo not given) it was -20.4% [100 µM] (active).
For `CCOc1cc2c(cc1O)C(=O)C[C@@H]1[C@@H]2CC[C@]2(C)[C@@H](O)CC[C@@H]12`, the growth is 4.23% [100 µM] (active) and -100% [100 µM] (active).
In the case of `CC(C)=CCC/C(C)=C/CC/C(C)=C/CC/C(C)=C/C=C/C=C(\C)CC/C=C(\C)CC/C=C(\C)CCC=C(C)C` it was 74.5% [100 µM] (inactive) and 28.2% [100 µM] (inactive).
For `COc1cc(Nc2ccc3c(c2)CCC3)nc(OC)n1`, the growth was 22.3% [100 µM] (inactive) and -82.6% [100 µM] (active).
The result for `CC#CC#C/C=C1/C=CC2(CCCCO2)O1` (stereo not given) reads 53.8% [100 µM] (inactive) and 0.753% [100 µM] (active).
In the case of `COc1cc([N+](=O)[O-])c(OC)c2c(Nc3ccc(S(=O)(=O)O)c4cc(S(=O)(=O)O)cc(S(=O)(=O)O)c34)cc(C)nc12`, the growth is -88.5% [100 µM] (active) and -100% [100 µM] (active).
For the compound `O=[N+]([O-])c1cccc(-c2ncnc(-c3cccc([N+](=O)[O-])c3)n2)c1`, the growth is 55.1% [100 µM] (inactive) and 68.9% [100 µM] (inactive).
